ClpP mod: qHTS Assay for Activators of ClpP; ATP-dependent Clp protease proteolytic subunit (Bacillus subtilis (strain 168)), P80244; purified B. subtilis ClpP, FRET peptide cleavage, 20 min; Potency, µM (titrated, usually from 57.5 µM), inactives show top-dose activity change, negative = active; hit rate 1.9% among 340,000; AID 651965, 2013; active means well fitted falling curve with a large enough effect; inconclusive means small, poorly fitted or top-dose-only effect; inactive means no such curve, though single readings can be large or run the other way; further: potency means the concentration at half of the fitted maximal effect; the source files actives as falling curves though it sought activators and does not explain the sign; nearly all actives have a fitted effect of over 65% in size
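FRET quenching reversal measured ClpP activation: 10 microg/mL B. subtilis ClpP at pH 8 with the FRET-FV decapeptide, read at 430 nm after 320 nm excitation. The 20-min minus 0-min signal was scaled between DMSO/no-enzyme wells and ADEP (5.8 microM final).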
gsp agonist: activates gsp, the McCune-Albright syndrome mutation; gsp mutant cells, cAMP HTRF, 30 min; Potency, µM (doses to about 76.9 µM), without a hit: at the top dose activation (cAMP increase), hits mostly activators; hit rate 0.13% among 340,000; active means well fitted activation curve with a large enough effect; inconclusive means small, poorly fitted or top-dose-only effect, or another doubt; inactive means no such curve, though single readings can be large or run the other way; cell line not stated here;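 further: phosphodiesterase inhibitor Ro 20-1724 added with compounds to block cAMP breakdown; potency means the concentration at half of the fitted maximal effect; nearly all actives have a fitted effect of over 60% in size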
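Cells in DMEM/10% FBS with G418 were pretreated with compounds in DMSO plus […] (300 uM stock) for 30 min at 37C. cAMP was measured by HTRF (cAMP-d2 plus anti-cAMP antibody-K) after 30 min at room temperature.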
RXFP1 antagonist: RXFP1 (human) relaxin receptor antagonism; Q9HBX9; HEK293-RXFP1, relaxin-stimulated cAMP HTRF, 30 min; active compounds read low; activity change, negative = inhibition, % at 57.5 µM; hit rate 0.59% among 350,000; AID 1259400;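 active means activity change of -60% or lower, but not beyond a set lower limit; inconclusive means change between -60% and -40%, or beyond the set limit; inactive means change above -40%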; further: on the % scale 0 is the no-effect control and ±100 the full control effect
Target sequence (Q9HBX9 whole entry, looked up): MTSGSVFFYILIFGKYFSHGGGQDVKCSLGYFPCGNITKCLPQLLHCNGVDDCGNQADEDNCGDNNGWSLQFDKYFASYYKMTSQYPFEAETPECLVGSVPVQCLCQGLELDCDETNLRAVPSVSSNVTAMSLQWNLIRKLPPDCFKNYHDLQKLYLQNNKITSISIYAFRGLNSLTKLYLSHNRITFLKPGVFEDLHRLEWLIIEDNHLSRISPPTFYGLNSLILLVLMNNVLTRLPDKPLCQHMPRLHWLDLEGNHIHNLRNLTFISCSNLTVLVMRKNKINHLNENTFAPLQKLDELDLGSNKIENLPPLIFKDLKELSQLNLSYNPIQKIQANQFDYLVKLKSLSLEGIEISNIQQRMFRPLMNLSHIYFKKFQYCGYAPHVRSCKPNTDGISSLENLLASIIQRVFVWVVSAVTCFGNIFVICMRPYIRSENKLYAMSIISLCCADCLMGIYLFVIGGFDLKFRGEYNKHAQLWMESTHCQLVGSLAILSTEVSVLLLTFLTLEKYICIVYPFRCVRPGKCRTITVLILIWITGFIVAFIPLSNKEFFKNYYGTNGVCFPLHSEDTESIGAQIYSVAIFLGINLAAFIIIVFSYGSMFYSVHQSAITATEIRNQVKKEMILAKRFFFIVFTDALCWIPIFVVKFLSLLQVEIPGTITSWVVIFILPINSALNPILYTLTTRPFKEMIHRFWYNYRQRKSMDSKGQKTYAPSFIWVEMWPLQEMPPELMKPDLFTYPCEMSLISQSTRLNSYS
Akt phos inh: blocks phosphorylation of Akt; Neuro2A IGF-stimulated pAkt S473 HTRF, 20 min; active compounds read low; activity change, % for hits at 50 µM; hit rate 0.32% among 360,000; in the data active means activity change below about -80%; inconclusive means mostly about -51% to -80%; further: on the % scale 0 is the no-effect control and ±100 the full control effect
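Single-point screen (50 µM final compound) in Neuro2A cells stimulated 20 min with 6 nM IGF at 37 deg C. After lysis, Ser473-phosphorylated Akt read by HTRF (ex 330 nm, em 615/665 nm) as the 665/615 ratio.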
RXFP1 ag: activates the human relaxin receptor RXFP1 | Q9HBX9 | HEK293T-RXFP1 cAMP TR-FRET, 30 min; response scale: percent of porcine relaxin response, buffer zero | Potency, µM (top dose mostly 57.5 µM), for the others: at the top dose activation, actives largely listed as activators | hit rate 0.3% among 370,000; active means well fitted activation curve with a large enough effect; inconclusive means small, poorly fitted or top-dose-only effect; further: potency means the concentration at half of the fitted maximal effect; on the % scale 0 is the no-effect control and ±100 the full control effect; nearly all actives have a fitted effect of over 60% in size
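Agonist response is measured as cAMP accumulation in an RXFP1-transfected HEK293T line under PDE4 inhibition. Values are scaled between buffer-only and 29 nM porcine relaxin, and EC50s come from standard Hill equation fits.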
gsp antagonist: antagonists of gsp mutant (McCune-Albright syndrome); gsp-mutant cells, cAMP HTRF, 30 min; Potency, µM (top dose mostly 76.9 µM), without a hit: at the highest dose activity change, negative = inhibition, most hits filed as inhibitors; hit rate 0.4% among 340,000; AID 624288; calls by dose curve; cell line not stated here;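 further: intracellular cAMP measured with PDE inhibitor Ro 20-1724 present during compound exposure; potency means the concentration at half of the fitted maximal effect; on the % scale 0 is the no-effect control and ±100 the full control effect; nearly all actives have a fitted effect of over 65% in size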
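HTRF cAMP read-out (cAMP-d2 plus anti-cAMP antibody-K in lysis buffer, 30 min RT). Before lysis, cells are exposed to compounds with […] for 30 min at 37C in DPBS containing Ca/Mg, BSA and Tween 20.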
The depositor's hits bear a star; [ ] = remark or other dose. An excerpt weighted towards active compounds, which were near 2.7% of everything screened.

Screening COCCn1c(=N)c(C(=O)NCc2ccco2)cc2c(=O)n3ccccc3nc21 returned ClpP mod 28µM*, gsp agonist 11%, RXFP1 antagonist 5, Akt phos inh inactive, RXFP1 ag 0% and gsp antagonist 3%.
For CCN1CCN(c2ncc3c(n2)CCN(Cc2ccccc2C)C3)CC1 the results were ClpP mod -4%, RXFP1 antagonist -18 and RXFP1 ag -1%.
`CCN1CCN(CCCNC(=O)Cn2c(-c3cccs3)cc3ccccc32)CC1` gave ClpP mod 10µM*, RXFP1 antagonist -17 and RXFP1 ag 2%.
Screening O=S(=O)(c1ccc2c(c1)CCC2)N1CCNCC1 returned ClpP mod 28µM*, gsp agonist -32%[15.4 µM], RXFP1 antagonist -4, Akt phos inh inactive, RXFP1 ag 1% and gsp antagonist 11%.
Screening CCN1C=C(C(=O)OC)C(c2cccc(OC)c2OC)C(C(=O)OC)=C1 returned ClpP mod 32µM*, gsp agonist 10%[15.4 µM], RXFP1 antagonist -5, Akt phos inh inactive, RXFP1 ag 2% and gsp antagonist 13%.
`CCOc1ccc(-c2cn3c(n2)sc2cc(C(=O)NCCc4ccc(OC)c(OC)c4)ccc23)cc1` gave ClpP mod 35µM*, RXFP1 antagonist -5 and RXFP1 ag 6%.
Screening O=c1c2sc(-c3ccccc3)cc2nc2n1CCC2 returned ClpP mod 22µM*, gsp agonist 26%[15.4 µM], RXFP1 antagonist 1, Akt phos inh inactive, RXFP1 ag 0% and gsp antagonist -7%.
`CCOC(=O)N1CCN(C(=S)NC(=O)c2ccc(F)c(F)c2)CC1` gave ClpP mod 28µM*, gsp agonist 10%[15.4 µM], RXFP1 antagonist 1, Akt phos inh inactive, RXFP1 ag -1% and gsp antagonist -25%.
Screening CCN(CC)CCN(CC)c1ccc(/C=C/c2ccnc3ccccc23)cc1 returned ClpP mod 0%.
Screening CCC(=O)N1CCc2cc(S(=O)(=O)CCC(=O)NCc3ccccc3OC)ccc21 returned ClpP mod 2%, gsp agonist 11%, RXFP1 antagonist inconclusive, RXFP1 ag 0% and gsp antagonist 6%.
O=C(COC(=O)CSc1ccc([N+](=O)[O-])cc1)NCC1CCCO1 (configuration not stated) was read as ClpP mod -1%, gsp agonist 26%, RXFP1 antagonist -2, Akt phos inh inactive, RXFP1 ag -2% and gsp antagonist -14%.
CC(C)(C)n1nnnc1C(c1ccccc1)N1CCN(C(=O)c2ccco2)CC1 (configuration not stated) was read as ClpP mod -2% and Akt phos inh inactive.
For Cc1nn(-c2nc(-c3ccco3)cc(C(F)(F)F)n2)c(C)c1Cl the results were ClpP mod -7%, gsp agonist -37%, RXFP1 antagonist -3, Akt phos inh -116%*, RXFP1 ag 1% and gsp antagonist 12%.
`O=C(CCCCCn1c(=S)[nH]c2ccc(N3CCOCC3)cc2c1=O)NCCc1ccccc1` gave ClpP mod 1%, gsp agonist -2%[15.4 µM], RXFP1 antagonist inconclusive, Akt phos inh inactive, RXFP1 ag 3% and gsp antagonist inconclusive.
`Cc1cccc(-c2nc3c(c(SCC(=O)N4CCOCC4)n2)Cc2c(CO)cnc(C)c2O3)c1` gave ClpP mod 0%, gsp agonist 0%, RXFP1 antagonist -16, Akt phos inh inactive, RXFP1 ag 3% and gsp antagonist 40µM*.
`c1ccc2c(-c3nc4ccccc4[nH]3)cccc2c1` gave ClpP mod 5%, gsp agonist inconclusive, RXFP1 antagonist -3 and Akt phos inh inactive.

Compound activity as filed in PubChem BioAssay.
